# In the supplement of paper PMC10849652:
# About 8,800 targets were measured; listed, in parts, are those with a hit and a random draw of the rest. About 0.5% of all pairs of compound and target were hits. Values without a mark were called inactive.
# Compound: NCC(=O)Nc1ccc(-n2nc(C(F)(F)F)cc2-c2ccc3c(ccc4ccccc43)c2)cc1
# Test: log2 fold change, soluble protein after heating vs DMSO (PISA); higher = thermal stabilisation; K562 lysate, 10 uM; active = over 0.2 and 3.5 SD of the protein, either way, in both replicates (recomputed)
# Summary of the method: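 A 30 min treatment with 10 μM compound was applied to crude K562 extract at 1 mg/mL protein in PBS pH 7.4 with 1 mM MgCl2. Heating for 3 min spanned 48°C-58°C, after which aliquots were pooled, adjusted to 0.5% NP-40 at 4°C and spun at 21,000xg for 90 min. TMTpro 16plex LC-MS/MS of the supernatant, with channel sums equalised, gave values recorded as log-two fold change in thermal stability against solvent controls, from duplicates.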
# Sequence of UniProt Q9NQS1 (Q9NQS1 whole entry, looked up): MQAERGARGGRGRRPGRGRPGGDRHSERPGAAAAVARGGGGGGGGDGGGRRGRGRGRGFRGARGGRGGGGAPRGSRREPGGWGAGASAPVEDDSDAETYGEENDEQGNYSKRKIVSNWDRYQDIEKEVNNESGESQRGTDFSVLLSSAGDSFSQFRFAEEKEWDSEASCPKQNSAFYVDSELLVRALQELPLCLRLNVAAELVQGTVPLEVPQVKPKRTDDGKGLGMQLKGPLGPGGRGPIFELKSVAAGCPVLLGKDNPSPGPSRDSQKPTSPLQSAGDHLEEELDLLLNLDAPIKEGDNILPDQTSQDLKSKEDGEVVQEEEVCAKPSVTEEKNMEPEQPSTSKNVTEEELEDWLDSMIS
# Sequence of UniProt Q9Y4P1 (Q9Y4P1 whole entry, looked up): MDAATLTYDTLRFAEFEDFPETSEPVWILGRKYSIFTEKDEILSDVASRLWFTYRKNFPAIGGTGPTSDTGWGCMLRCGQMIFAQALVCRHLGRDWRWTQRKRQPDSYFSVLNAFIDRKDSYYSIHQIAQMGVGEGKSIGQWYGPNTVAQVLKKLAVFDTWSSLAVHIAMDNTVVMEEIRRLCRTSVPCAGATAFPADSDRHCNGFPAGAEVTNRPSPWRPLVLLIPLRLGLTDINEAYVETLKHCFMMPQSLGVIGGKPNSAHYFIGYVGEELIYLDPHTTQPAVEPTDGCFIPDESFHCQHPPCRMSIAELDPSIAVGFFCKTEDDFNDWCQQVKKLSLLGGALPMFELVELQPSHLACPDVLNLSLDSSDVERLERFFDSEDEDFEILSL
# Sequence of UniProt P01024 (P01024 whole entry, looked up): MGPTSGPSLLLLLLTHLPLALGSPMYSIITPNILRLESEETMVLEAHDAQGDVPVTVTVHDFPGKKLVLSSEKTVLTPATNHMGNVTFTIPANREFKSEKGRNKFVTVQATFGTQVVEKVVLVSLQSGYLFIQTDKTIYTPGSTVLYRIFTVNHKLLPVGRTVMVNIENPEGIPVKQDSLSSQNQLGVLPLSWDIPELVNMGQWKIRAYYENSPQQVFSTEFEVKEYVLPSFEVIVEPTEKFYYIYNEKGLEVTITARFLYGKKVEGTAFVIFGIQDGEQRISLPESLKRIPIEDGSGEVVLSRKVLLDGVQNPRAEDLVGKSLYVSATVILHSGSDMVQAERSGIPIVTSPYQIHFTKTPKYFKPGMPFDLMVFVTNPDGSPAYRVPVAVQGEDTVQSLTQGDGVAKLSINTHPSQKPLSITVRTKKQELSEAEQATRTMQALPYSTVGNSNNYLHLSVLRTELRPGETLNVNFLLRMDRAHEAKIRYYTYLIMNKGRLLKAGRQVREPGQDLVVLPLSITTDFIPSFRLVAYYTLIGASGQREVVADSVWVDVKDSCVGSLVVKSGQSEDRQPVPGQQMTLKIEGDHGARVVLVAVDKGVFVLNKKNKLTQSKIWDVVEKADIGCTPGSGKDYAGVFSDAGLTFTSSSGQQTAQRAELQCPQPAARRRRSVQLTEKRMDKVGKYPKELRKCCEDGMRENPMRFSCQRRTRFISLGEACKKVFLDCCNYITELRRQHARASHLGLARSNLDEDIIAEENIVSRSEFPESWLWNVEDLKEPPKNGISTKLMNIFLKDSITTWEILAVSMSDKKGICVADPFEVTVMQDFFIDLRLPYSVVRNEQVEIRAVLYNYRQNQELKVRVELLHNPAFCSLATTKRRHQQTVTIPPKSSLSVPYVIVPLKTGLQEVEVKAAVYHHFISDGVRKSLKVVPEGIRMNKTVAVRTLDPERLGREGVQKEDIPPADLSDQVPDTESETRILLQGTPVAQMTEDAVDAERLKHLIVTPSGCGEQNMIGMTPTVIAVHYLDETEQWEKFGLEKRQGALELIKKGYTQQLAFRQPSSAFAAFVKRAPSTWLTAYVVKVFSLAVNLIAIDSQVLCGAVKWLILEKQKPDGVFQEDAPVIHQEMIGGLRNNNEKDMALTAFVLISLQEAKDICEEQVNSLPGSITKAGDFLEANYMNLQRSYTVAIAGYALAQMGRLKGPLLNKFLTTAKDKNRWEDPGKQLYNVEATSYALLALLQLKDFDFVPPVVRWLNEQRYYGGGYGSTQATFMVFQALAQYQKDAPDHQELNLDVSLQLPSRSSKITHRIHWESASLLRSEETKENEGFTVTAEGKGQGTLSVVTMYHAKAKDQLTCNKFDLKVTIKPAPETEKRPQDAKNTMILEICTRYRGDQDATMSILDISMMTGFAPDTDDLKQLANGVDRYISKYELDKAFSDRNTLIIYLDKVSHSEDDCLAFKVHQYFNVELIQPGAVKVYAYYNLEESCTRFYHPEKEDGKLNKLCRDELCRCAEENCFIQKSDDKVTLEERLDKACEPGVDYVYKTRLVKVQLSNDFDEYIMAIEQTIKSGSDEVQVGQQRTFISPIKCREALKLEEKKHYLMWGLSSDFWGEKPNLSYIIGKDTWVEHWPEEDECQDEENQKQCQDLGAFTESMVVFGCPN
# Sequence of UniProt Q13825 (Q13825 whole entry, looked up): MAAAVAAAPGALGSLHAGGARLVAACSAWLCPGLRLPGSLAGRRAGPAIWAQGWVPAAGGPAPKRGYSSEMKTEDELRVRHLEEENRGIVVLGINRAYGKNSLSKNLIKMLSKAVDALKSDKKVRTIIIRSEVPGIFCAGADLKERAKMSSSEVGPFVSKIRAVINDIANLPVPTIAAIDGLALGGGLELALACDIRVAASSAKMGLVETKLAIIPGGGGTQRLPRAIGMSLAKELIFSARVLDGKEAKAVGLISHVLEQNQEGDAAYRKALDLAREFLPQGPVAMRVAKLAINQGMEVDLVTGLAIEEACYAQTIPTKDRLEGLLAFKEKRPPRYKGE
# Sequence of UniProt Q96B23 (Q96B23 whole entry, looked up): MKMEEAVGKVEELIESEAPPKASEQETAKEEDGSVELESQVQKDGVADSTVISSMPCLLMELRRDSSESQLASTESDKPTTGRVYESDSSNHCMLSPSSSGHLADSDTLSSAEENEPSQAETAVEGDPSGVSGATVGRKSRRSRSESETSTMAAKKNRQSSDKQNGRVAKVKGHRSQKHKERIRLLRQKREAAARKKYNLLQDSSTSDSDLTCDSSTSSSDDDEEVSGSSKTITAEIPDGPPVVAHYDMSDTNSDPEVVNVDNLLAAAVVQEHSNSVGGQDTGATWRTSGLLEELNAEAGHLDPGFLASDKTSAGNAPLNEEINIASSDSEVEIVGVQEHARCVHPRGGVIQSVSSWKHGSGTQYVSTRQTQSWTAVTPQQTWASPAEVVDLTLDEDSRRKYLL
# Sequence of UniProt Q9Y2V2 (Q9Y2V2 whole entry, looked up): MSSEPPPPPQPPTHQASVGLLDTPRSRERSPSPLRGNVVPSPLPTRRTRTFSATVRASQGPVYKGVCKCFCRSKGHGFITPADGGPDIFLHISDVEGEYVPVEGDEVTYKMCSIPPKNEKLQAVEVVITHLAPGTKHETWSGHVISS
# Sequence of UniProt Q5T9A4 (Q5T9A4 whole entry, looked up): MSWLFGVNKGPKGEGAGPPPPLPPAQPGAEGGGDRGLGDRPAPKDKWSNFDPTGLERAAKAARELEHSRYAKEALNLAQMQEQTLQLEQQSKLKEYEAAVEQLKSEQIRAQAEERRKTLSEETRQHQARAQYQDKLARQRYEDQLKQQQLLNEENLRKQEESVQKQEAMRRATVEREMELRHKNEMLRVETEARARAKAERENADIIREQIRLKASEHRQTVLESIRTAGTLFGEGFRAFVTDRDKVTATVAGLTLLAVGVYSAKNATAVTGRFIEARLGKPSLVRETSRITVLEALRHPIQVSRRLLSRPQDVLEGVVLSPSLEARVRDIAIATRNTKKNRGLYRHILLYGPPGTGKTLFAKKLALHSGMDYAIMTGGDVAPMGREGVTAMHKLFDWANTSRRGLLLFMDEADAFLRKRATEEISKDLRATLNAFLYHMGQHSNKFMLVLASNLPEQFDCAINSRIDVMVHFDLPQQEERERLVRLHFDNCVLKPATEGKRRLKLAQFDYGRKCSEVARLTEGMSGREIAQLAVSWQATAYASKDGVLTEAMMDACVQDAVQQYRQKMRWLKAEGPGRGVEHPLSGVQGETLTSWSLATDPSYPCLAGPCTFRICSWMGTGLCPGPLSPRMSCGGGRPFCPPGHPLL
# Sequence of UniProt Q8IWZ6 (Q8IWZ6 whole entry, looked up): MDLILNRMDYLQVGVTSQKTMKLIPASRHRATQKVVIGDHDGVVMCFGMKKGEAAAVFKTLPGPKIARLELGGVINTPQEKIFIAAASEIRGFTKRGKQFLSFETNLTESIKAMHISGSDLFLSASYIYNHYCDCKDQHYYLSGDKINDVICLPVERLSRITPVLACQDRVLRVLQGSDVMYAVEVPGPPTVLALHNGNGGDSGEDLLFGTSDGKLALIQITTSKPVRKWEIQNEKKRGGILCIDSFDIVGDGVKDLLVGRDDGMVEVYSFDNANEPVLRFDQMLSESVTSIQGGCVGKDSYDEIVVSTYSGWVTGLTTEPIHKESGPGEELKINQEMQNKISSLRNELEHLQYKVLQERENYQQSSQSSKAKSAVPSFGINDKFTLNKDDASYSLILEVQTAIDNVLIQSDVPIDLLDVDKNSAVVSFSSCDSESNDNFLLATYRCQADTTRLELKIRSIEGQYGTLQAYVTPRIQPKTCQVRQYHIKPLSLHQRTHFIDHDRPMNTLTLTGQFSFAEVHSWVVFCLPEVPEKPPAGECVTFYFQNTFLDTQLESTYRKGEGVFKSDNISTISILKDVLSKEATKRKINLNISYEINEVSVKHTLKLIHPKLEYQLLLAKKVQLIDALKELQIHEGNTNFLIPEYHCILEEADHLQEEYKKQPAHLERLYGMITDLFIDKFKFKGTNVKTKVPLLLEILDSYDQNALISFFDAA
# Sequence of UniProt Q9UL45 (Q9UL45 whole entry, looked up): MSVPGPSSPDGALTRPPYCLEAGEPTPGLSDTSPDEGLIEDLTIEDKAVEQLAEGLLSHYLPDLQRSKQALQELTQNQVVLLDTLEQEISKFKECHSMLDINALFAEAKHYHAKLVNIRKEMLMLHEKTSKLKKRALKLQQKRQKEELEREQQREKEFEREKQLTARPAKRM
# Sequence of UniProt A8MTT3 (A8MTT3 whole entry, looked up): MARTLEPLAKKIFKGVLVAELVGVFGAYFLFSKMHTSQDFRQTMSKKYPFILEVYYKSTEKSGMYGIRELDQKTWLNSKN
row,Target,log2 fold change
1,ATAD3B (UniProt Q5T9A4),-0.128
2,BBS7 (UniProt Q8IWZ6),-0.006
3,CEP120 (UniProt Q8N960),0.261
4,AUH (UniProt Q13825),0.1
5,CAMKK1 isoform 2 (UniProt Q8N5S9),0.006
6,C3 (UniProt P01024),0.024
7,CCNA2 (UniProt P20248),0.005
8,CDKN1C (UniProt P49918),0.124
9,CCNB2 (UniProt O95067),0.01
10,BLOC1S6 (UniProt Q9UL45),-0.022
11,CASP6 (UniProt P55212),-0.014
12,CEP152 (UniProt O94986),0.025
13,AVEN (UniProt Q9NQS1),-0.146
14,BLM (UniProt P54132),0.03
15,CCP110 (UniProt O43303),-0.033
16,CDC42EP4 (UniProt Q9H3Q1),0
17,CARHSP1 (UniProt Q9Y2V2),0.045
18,BNIP1 (UniProt Q12981),-0.013
19,CBR1 (UniProt P16152),-0.01

row,Target,log2 fold change
1,ATG10 (UniProt Q9H0Y0),-0.032
2,C18orf25 (UniProt Q96B23),0.03
3,CDK5RAP2 (UniProt Q96SN8),0.042
4,BRD4 (UniProt O60885),0.01
5,CAMK2B (UniProt Q13554),0.014
6,CHAF1A (UniProt Q13111),0.004
7,ATP11A (UniProt P98196),0.168
8,C19orf54 (UniProt Q5BKX5),-0.052
9,BCKDHB (UniProt P21953),0.055
10,CDK5RAP3 isoform 4 (UniProt Q96JB5),0.046
11,CDK2 (UniProt P24941),-0.02
12,CDK17 isoform 2 (UniProt Q00537),0.01
13,CDC7 (UniProt O00311),0.086
14,CCDC25 (UniProt Q86WR0),0.025
15,ATG4B (UniProt Q9Y4P1),-0.009
16,CEBPZOS (UniProt A8MTT3),-0.113
17,CDK9 isoform 2 (UniProt P50750),0.081
18,CHD5 (UniProt Q8TDI0),0.059
19,AURKA (UniProt O14965),-0.008
